Shown are actives, neighbours in structure and some others; about 27% of the full set was active somewhere.
EphB4 ephrin blk = antagonists of human EphB4-ephrin-B2 interaction | P54760 | EphB4 LBD / TNYL-RAW-Alexa532 peptide, fluorescence polarization | inhibition, % at 7 µM | 97,000 tested, 0.15% active | AID 720;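 active means inhibition above the screen-wide mean inhibition plus 3 SD, cut at about 15% in these data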;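 further: 0% = DMSO wells and 100% = excess unlabeled TNYL-RAW peptide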
CYP2C9 act = activators of human CYP2C9. activation factor at 5 µM. 96,000 tested, 1.4% active. P11712. recombinant CYP2C9, luciferin-H conversion, luminescence; active compounds read high; factor 1 = untreated enzyme, 0 = blocked;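 active means activation factor of 2 or more for CYP2C9 at a 5 µM dose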;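 further: 0 = sulfaphenazole-blocked wells and 1 = vehicle-only wells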
CYP2C19 act = activators of human cytochrome P450 2C19. P33261. activation factor at 5 µM. recombinant CYP2C19, luciferin-H EGE luminescence; active compounds read high; 0 = fully inhibited enzyme, 1 = untreated enzyme. AID 1025. 96,000 tested, under 10 active;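 active means activation factor of at least 2 at 5 µM in the primary screen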;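 further: 0 = wells with 2.5 mM tranylcypromine and 1 = vehicle-only wells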
Target sequence (P33261 whole entry, looked up): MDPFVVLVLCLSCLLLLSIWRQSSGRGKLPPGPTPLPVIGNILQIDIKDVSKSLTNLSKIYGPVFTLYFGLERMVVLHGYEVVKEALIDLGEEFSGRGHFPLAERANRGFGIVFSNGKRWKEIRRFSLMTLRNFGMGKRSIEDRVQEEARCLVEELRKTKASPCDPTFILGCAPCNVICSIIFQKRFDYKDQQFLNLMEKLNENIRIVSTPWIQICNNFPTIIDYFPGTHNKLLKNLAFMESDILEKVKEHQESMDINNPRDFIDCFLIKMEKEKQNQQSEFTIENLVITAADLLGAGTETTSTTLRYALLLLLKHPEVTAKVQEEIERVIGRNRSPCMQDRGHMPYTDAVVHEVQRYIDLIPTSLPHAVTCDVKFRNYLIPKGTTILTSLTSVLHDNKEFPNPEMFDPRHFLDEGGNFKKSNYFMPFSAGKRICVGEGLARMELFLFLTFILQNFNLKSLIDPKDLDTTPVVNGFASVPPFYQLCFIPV
CYP2C19 inhib = inhibitors of human CYP2C19 | CYP2C19 Supersomes, luciferin-H EGE luminescence, 30 min | P33261 | 96,000 tested, 21% active | AID 778 | inhibition, % at 5 µM;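 active means CYP2C19 inhibition above a set limit at 5 µM in the primary screen, cut at about 50% in these data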;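 further: plate controls were negative control wells for no effect and 2.5 mM tranylcypromine positive control for full effect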
CYP2C9 inhib = blocks human cytochrome P450 2C9. AID 777. CYP2C9 Supersomes, luciferin-H conversion, luminescence. 96,000 tested, 20% active. inhibition, % at 5 µM. P11712;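 active means blocking of liver enzyme CYP2C9 beyond about 50% at 5 µM, limit read from the data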
Numbers without * were called inactive; . = not tested or not shown.

SMILES	EphB4 ephrin blk	CYP2C9 act	CYP2C19 act	CYP2C19 inhib	CYP2C9 inhib
Clc1ccc(-c2cnc(Oc3ccccc3)nc2)cc1	-3	0.8	0.7	33	17
O=S(=O)(Nc1ncnc2sc3c(c12)CCC3)c1ccc2ccccc2c1	0	0.2	0.8	17	79*
Nc1c(S(=O)(=O)c2cc(Cl)ccc2Cl)c2nc3ccccc3nc2n1CCN1CCOCC1	0	0	0.2	79*	96*
O=S(=O)(Nc1ccc2c(c1)OCO2)c1ccccc1	13	0.1	0	100*	88*
Oc1ccc(Br)cc1CN1CCCCCCC1	-2	1.1	0.4	57*	-9
COc1ccc(CN(C(=O)Cc2c[nH]c3ccccc23)C(C(=O)NC2CCCCC2)c2ccc(C)o2)cc1 (configuration not stated)	-3	0.1	0.1	93*	94*
Cc1ccc(NC(=O)N(C2=NCC(C)S2)c2ccccc2)cc1 (configuration not stated)	0	.	.	.	.
Cc1nn(C)c(C)c1S(=O)(=O)NCc1cccs1	-2	1	0.9	11	-4
COc1ccc(NC(=O)N2c3ccccc3CC2C)cc1OC (configuration not stated)	3	0.3	0.6	44	66*
O=C(CSc1ccsc1[N+](=O)[O-])NCCc1ccc(Cl)cc1	-5	0.9	1	-4	8
O=C(Nc1ccc2c(c1)CCC2)c1ccc(Br)o1	-4	1.2	0.2	76*	-18
Cc1nn2c3c(cnc2c1-c1ccccc1)C(=O)CC(c1ccccc1)C3 (configuration not stated)	0	0.5	0.6	36	54*
Cc1ccc(NC(=O)CN2C(=O)NC3(CCC(C)CC3)C2=O)c(Cl)c1 (configuration not stated)	6	1	0.9	10	-2
c1ccc2c(c1)oc1c(Nc3ccc(CN4CCOCC4)cc3)ncnc12	2	0.8	0.4	60*	17
COc1ccc(OC)c(C2=Nn3c(nnc3-c3ccco3)SC2)c1	1	0.3	0.1	85*	69*
N#Cc1c(N)n(CCNC(=O)c2ccc(Cl)cc2)c2nc3ccccc3nc12	5	1	0.9	10	-4
COC(=O)CCC(=O)c1oc2ccccc2c1NC(=O)CCCN1C(=O)c2ccccc2C1=O	0	0.5	0.9	12	48
Cc1ccccc1OCCSc1nnc(C)n1-c1ccccc1	7	0.8	0.7	34	24
CCOC(=O)c1ccc(NC(=O)N2CCN(c3ccccn3)CC2)cc1	1	1.2	1	1	-17
COc1cc(/C=C(/NC(=O)c2ccccc2Cl)C(=O)O)cc(OC)c1OC	-5	1.1	1.1	-7	-7
CCC(=O)N1CCc2cc(S(=O)(=O)NC(C(=O)NC(C)c3ccccc3)C(C)C)ccc21 (configuration not stated)	-9	1.2	1	0	-20
Nc1nnc(SCC(=O)Nc2ccccc2N2CCOCC2)s1	-2	0.8	0.8	20	16
CCOc1ccc(NC(=O)C(C)Sc2nnnn2C)cc1 (configuration not stated)	2	1.1	0.9	5	-14
COc1ccc(C(C)=O)c(OC(=O)c2ccco2)c1	-6	0.8	0.6	36	16
CCOC(=O)c1[nH]c(C)c(C(=O)NCc2ccc(Cl)cc2)c1C	.	0.7	0.6	36	30
SMILES	EphB4 ephrin blk	CYP2C9 act	CYP2C19 act	CYP2C19 inhib	CYP2C9 inhib
COc1ccc(/C=C/C(=O)c2ccccc2O)cc1CN1CCOCC1	-1	0.6	0.4	58*	44
O=C(CN1CCN(Cc2ccccc2)CC1)c1c[nH]c2ccccc12	0	0.7	0.9	13	27
O=C(NCc1ccc2c(c1)OCO2)c1ccc(NS(=O)(=O)c2ccc3c(c2)OCCO3)cc1	-6	.	.	.	.
O=C(CC(c1ccc(F)cc1)c1ccco1)N1CCOCC1 (configuration not stated)	3	1	0.3	74*	2
COc1cccc(CN(Cc2cccnc2)S(=O)(=O)c2ccc(-n3cnnn3)c(C)c2)c1	-5	0.8	0.4	60*	17
O=C(NCC(=O)N(Cc1cccs1)C(C(=O)NC1CCCC1)c1cccnc1)c1ccco1 (configuration not stated)	0	.	.	.	.
COC(=O)[C@H](CCSC)NC(=O)Nc1cc(C)ccc1C	-5	1	1	3	0
O=C(CN1CCN(c2ccccn2)CC1)NC(=O)NC1CCCCC1	-7	0.6	0.9	10	44
O=C(CCNc1ccccc1)c1ccc2c(c1)OCO2	-2	0.5	0.4	63*	48
COc1cc(C2c3c(-c4cc(Cl)c(C)cc4O)n[nH]c3C(=O)N2Cc2cccnc2)ccc1O (configuration not stated)	4	0.9	0.9	11	14
CCOC(=O)C(NC(C)=O)(Nc1ccc(S(=O)(=O)Nc2cc(C)on2)cc1)C(F)(F)F (configuration not stated)	2	.	.	.	.
CCN1C(=O)N(c2ccc(Cl)cc2)C(C)=CC1(C)C	8	0.9	0.7	26	11
O=C(CSc1ccc2c(c1)OCCO2)Nc1ccc(Br)cc1	7	0.3	0	95*	75*
CC(Oc1ccccc1)C(=O)NCc1cccnc1 (configuration not stated)	7	1	0.8	16	-1
COc1ccc(CNC(=O)COC(=O)c2cnccn2)cc1	0	0.8	0.4	64*	21
Cc1ccc(CSCCNC(=O)c2ccc(Cl)c(S(=O)(=O)N3CCOCC3)c2)cc1	2	0.2	0.4	62*	81*
CC(=O)N1CCCc2cc(S(=O)(=O)N3CCc4ccccc4C3)ccc21	.	1	0.3	74*	-4
Cc1nn(Cc2cccc(C(=O)NCC(C)C)c2)c(C)c1Br	-2	.	.	.	.
CC1=CC(C)(C)N(C(=O)CN2C(=O)c3ccccc3C2=O)c2ccccc21	-2	0.1	0.7	30	87*
COc1ccc(NC(=O)CSc2nnc(CNC(=O)COc3ccc(Cl)cc3)o2)c(OC)c1	1	0.9	0.6	37	11
CCCCn1nnnc1NCc1cccs1	0	0.8	0.4	65*	18
COCC(N)(c1ccccc1)c1nc2ccccc2n1C (configuration not stated)	-3	1	0.5	52*	2
Cc1cc(Nc2ccc(C)c(C)c2)n2nc(C)nc2n1	.	0.5	0.7	25	52*
CC1CCN(C(=O)CSc2nncn2-c2ccccn2)CC1	-2	1.2	1.1	-6	-25
CCn1nnc(-c2ccccc2NS(=O)(=O)c2ccc(C(=O)OC)cc2)n1	5	0.3	0	98*	73*
SMILES	EphB4 ephrin blk	CYP2C9 act	CYP2C19 act	CYP2C19 inhib	CYP2C9 inhib
CCOc1ccc(-c2csc(N)c2C(=O)OC)cc1	-1	0.3	0.3	66*	71*
Cc1ccc(CNC(=O)c2ccc([N+](=O)[O-])o2)cc1	4	0.9	0.8	15	6
Cc1ccc(-n2nc3c(c2NC(=O)c2cccs2)CSC3)cc1	5	0.3	0.8	22	72*
Cc1ccc(C(=O)Nc2ccc3c(c2)CCC3)o1	.	1.1	0.2	78*	-13
O=C(/C=C/c1ccc(O)cc1)c1ccc(NC2=C(N3CCCCC3)C(=O)c3ccccc3C2=O)cc1	-9	0.5	0.3	69*	49
CC(=O)Nc1sc2c(c1C(=O)N1CCOCC1)CCCCC2	-9	0.9	0.9	6	6
Cc1cc(C)n(C(=O)c2ccc(NC(=O)C3CC3)cc2)n1	3	2.2*	1	2	-122
